Peg3 promoter – reduces Peg3 promoter-driven luciferase expression in HeLa. HeLa PEG-Prom luciferase reporter, luminescence, overnight. inhibition, % at 20 µM. 1.7% of 360,000 active;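 active means inhibition of at least 50% at 20 µM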
CF NFkB block – inhibitors of cystic fibrosis induced NF-kB | KKLEB NF-kB-GFP reporter, PAF-induced, GFP fluorescence overnight | inhibition, % at 5 µM | 0.86% of 360,000 active | AID 588850;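 active means at least 50% inhibition at 5 µM, scaled per plate between neutral and stimulator controls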;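 further: PAF is a Pseudomonas aeruginosa culture filtrate used as stimulus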
HIF-2a block – HIF-2a inhibition. 786-0 RCC cells HIF-2a reporter, luciferase luminescence, overnight. 0.72% of 360,000 active. inhibition, % at 18.8 µM;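 active means inhibition of the luminescence signal of 40% or more relative to plate controls, in a single-dose primary screen at 18.75 µM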
KKLEB cytotox – reduces viability of KKLEB cystic fibrosis airway cells; activity change (cytotoxicity), % at 5 µM; KKLEB CF airway cells viability, ATPlite luminescence, overnight; stronger effect = lower value; cells stimulated with P. aeruginosa culture filtrate; 0.36% of 360,000 active;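 active means corrected activity change at or below -50% at 5 µM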
Shn3 3UTR inh – Schnurri-3 reporter inhibition in Clone20 osteoblasts; Clone20 osteoblast Shn3 3'UTR firefly luciferase, 24 h; inhibition, % at 12.5 µM; 0.52% of 360,000 active; AID 588674;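 active means mean inhibition of at least 75% with every replicate also reaching 75%; inconclusive means mean inhibition at least 75% but some replicate below; inactive means mean inhibition below 75%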
Mdm2-MdmX confirm – Mdm2/MdmX (human) interaction inhibition, confirmed; 99% of 740 active; SaOS-2 split-luciferase Mdm2/MdmX complementation, luminescence; shares compounds with HIF-2a block; inhibition, % at 8 µM;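 active means mean inhibition of the luminescence signal across two replicates at or above 26 percent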
HIF-2a conf – HIF-2a inhibition, single concentration confirmation; shares compounds with HIF-2a block; 786-0 RCC cells, HIF-2a luciferase reporter luminescence, overnight; inhibition, % at 18.8 µM; 56% of 1,800 active;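 active means mean inhibition across four replicates of at least 40 percent at the single tested concentration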
HIF-1a counter – inhibits HIF-1a reporter, a counter-screen for HIF-2a inhibitors; shares compounds with HIF-2a block; MiaPaCa-2 HIF-1a luciferase reporter, desferoxamine, overnight; inhibition, % at 18.8 µM; 72% of 1,800 active;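 active means mean inhibition of the reporter signal across four replicates at the single tested dose of 50% or more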
Large screens that a line does not name were inactive (follow-up assays come after a bar, where shown). Rows were chosen to be rich in hits. Some 2.6% of all compounds tested hit in one or more screens of this group.

Cc1c(CCC(=O)NCCCn2ccnc2)c(=O)oc2c(C)c3oc4c(c3cc12)CCCC4	HIF-2a block 47 | HIF-2a conf 63 | HIF-1a counter 59
CC(C)C(=O)N1CCN(c2ccc(NC(=O)c3ccc([N+](=O)[O-])o3)cc2)CC1	Peg3 promoter 112, CF NFkB block 90, HIF-2a block 89 | HIF-2a conf 54 | HIF-1a counter 98
Nc1ccc(-c2ncc(-c3ccccc3)o2)cc1	HIF-2a block 78 | HIF-2a conf 92 | HIF-1a counter 62
COc1ccc(CC(=O)OC(C)C(=O)Nc2ccc(Cl)cn2)cc1 (stereo unspecified)	none
O=C(CSc1nnc(-c2ccccc2)o1)Nc1ccccc1F	HIF-2a block 49 | HIF-2a conf 66 | HIF-1a counter 61
Cc1ccc(NC(=O)C2CCC(CNC(=O)[C@@H]3Cc4ccccc4CN3)CC2)c(C)c1 (stereo partly specified)	none
CCN(CC)C(=O)C1=C(C)N(CCCOC)C(=O)C(CC(=O)NCCCCc2ccccc2)C1 (stereo unspecified)	none
CCN1CCN(CCCNC(=O)c2ccc(/C=C3/Sc4ccccc4N(Cc4ccccc4F)C3=O)cc2)CC1	Peg3 promoter 59, HIF-2a block 91 | HIF-2a conf inactive | HIF-1a counter 102
CCOc1ccc(C(O)(CCC(C)C)C(CN2CCOCC2)c2ccccc2)cc1 (stereo unspecified)	none
CN(CC(=O)Nc1cc(S(=O)(=O)N2CCCC2)ccc1Cl)Cc1nc2ccccc2c(=O)[nH]1	none
COc1ccccc1N(CC(=O)NCCSCc1ccc(Cl)cc1)S(C)(=O)=O	none
NC1=NC[C@H](CC2CCCCC2)N1CCc1cc(C(F)(F)F)cc(C(F)(F)F)c1	Peg3 promoter 101, HIF-2a block 98 | Mdm2-MdmX confirm 100 | HIF-2a conf inactive | HIF-1a counter 106
CCc1ccc(NC(=O)c2nc(S(=O)(=O)Cc3ccccc3)ncc2Cl)cc1	Peg3 promoter 101, CF NFkB block 91, HIF-2a block 95, KKLEB cytotox -97, Shn3 3UTR inh 96 | Mdm2-MdmX confirm 103 | HIF-2a conf 88 | HIF-1a counter 87
COC(=O)c1ccc(Sc2nnnn2-c2ccccc2)c([N+](=O)[O-])c1	HIF-2a block 40 | HIF-2a conf inactive | HIF-1a counter inactive
CC(NC(=O)C(=O)N/N=C\c1ccc([N+](=O)[O-])cc1)c1ccccc1 (stereo unspecified)	none
CCN(CC)CCNC(=O)C12CC3CC(CC(C3)C1)C2	none
CC1=C(C(=O)Nc2ccc([N+](=O)[O-])cc2)C(c2cccc(C(F)(F)F)c2)NC(=S)N1c1ccccc1 (stereo unspecified)	Peg3 promoter 88, HIF-2a block 56 | HIF-2a conf inactive | HIF-1a counter 60
CCN(CC)c1ccc(NC(=O)CCCCCN2C(=O)c3ccccc3C2=O)cc1	none
CCN(CC)CCC(c1ccc(N(C)C)cc1)c1c(OC)cc(OC)c2ccc(=O)oc12 (stereo unspecified)	none
Cn1c(=O)n(C/C=C/c2ccccc2)c(=O)c2c1nc1n2CCCN1c1ccc(F)cc1	none
CN(C)CCCNc1c2ccccc2nc2ccccc12	Peg3 promoter 102, Shn3 3UTR inh 94 | Mdm2-MdmX confirm 102
O=C(CSc1nnc(-c2ccc(Br)cc2)o1)Nc1cccc(C(=O)O)c1	HIF-2a block 63 | HIF-2a conf 63 | HIF-1a counter inactive
O=C1C(O)=C(O)C(=O)c2ccccc21	none
CNc1ccc(C(=O)c2ccccc2C(=O)O)cc1[N+](=O)[O-]	none
COc1cc(Cl)c([C@@H]2C[C@H]3CN(c4ccccc4)C(=O)[C@]34CCCN24)cc1OC	none
O=C1C=CC(=O)N1Cc1ccncc1	none
CCOC(=O)c1oc2ccc(OC)cc2c1NC(=O)CN1CCN(C)CC1	none
CC(=O)C(=Cc1ccc(Cl)cc1)C(=O)c1ccccc1	Peg3 promoter 99, HIF-2a block 91 | HIF-2a conf 92 | HIF-1a counter 105
CSc1nc2ccc(NC(=O)CS(=O)(=O)c3ccccc3)cc2s1	none
O=c1[nH]c(C2CCN(S(=O)(=O)c3ccc4c(c3)OCCO4)CC2)nc2c1nnn2Cc1cccc(F)c1	none
Cc1cc(C)c(C#N)c(Sc2nc(C)c([N+](=O)[O-])c(C)c2C#N)n1	Peg3 promoter 98.3, HIF-2a block 89.8 | HIF-2a conf inactive | HIF-1a counter inactive
CSC(=Nc1ccccc1)N=C(SCc1ccccc1)N(C)C	Peg3 promoter 96, HIF-2a block 83, Shn3 3UTR inh 93 | HIF-2a conf 74 | HIF-1a counter 107
C[C@H](NC(=O)c1[nH]cnc1C(=O)N[C@@H](C)CO)c1ccccc1	none
O=C(O)/C=C/C(=O)c1ccc2c(c1)CCc1ccccc1-2	Peg3 promoter 100, CF NFkB block 64, HIF-2a block 50 | HIF-2a conf 57 | HIF-1a counter 103
CC(=O)c1ccc(-c2ccc(C(=O)Nc3nc(-c4ccccn4)cs3)o2)cc1	Peg3 promoter 76 | Mdm2-MdmX confirm 99
COc1ccccc1CNc1nc(NCc2ccc(NC(C)=O)cc2)c2sccc2n1	Peg3 promoter 72, HIF-2a block 57 | HIF-2a conf inactive | HIF-1a counter 70
Cc1ccc(/C=C2\SC(=S)N(CCCC(=O)Nc3ccc(O)cc3)C2=O)cc1	HIF-2a block 79.7 | Mdm2-MdmX confirm 56.8
Cc1cccc(NC(=O)CNC(=O)Cn2ncc(Cl)c(Cl)c2=O)c1C	Peg3 promoter 95, CF NFkB block 92, HIF-2a block 84, KKLEB cytotox -61 | Mdm2-MdmX confirm 103
CC(C)(C)c1ccc(C(=O)c2c[nH]c(C(=O)NCc3cccnc3)c2)cc1	none
COc1ccc(CCN(C)C(=O)c2cc(-c3ccccc3)nc3ccc(C)cc23)cc1OC	none
O=C(C[C@@H]1C/C=C\C[C@@H](NC(=O)OCC2c3ccccc3-c3ccccc32)C(=O)OCCNC1=O)N[C@@H](CO)Cc1ccccc1	none
O=C(Nc1cccc(NC(=O)c2cc([N+](=O)[O-])ccc2Cl)n1)c1cc([N+](=O)[O-])ccc1Cl	Peg3 promoter 93, HIF-2a block 84 | Mdm2-MdmX confirm 100 | HIF-2a conf inactive | HIF-1a counter 102
O=C(C#Cc1ccccc1)c1ccco1	Peg3 promoter 105, CF NFkB block 99, HIF-2a block 40, KKLEB cytotox -64, Shn3 3UTR inh 95 | Mdm2-MdmX confirm 103 | HIF-2a conf 90 | HIF-1a counter 103
COc1cc(C(C[N+](=O)[O-])c2c(-c3ccccc3)cc3ccccn23)cc(OC)c1OC (stereo unspecified)	HIF-2a block 43 | HIF-2a conf inactive | HIF-1a counter 68

Source: PubChem BioAssay (several laboratories)
